Measured values published in PubChem BioAssay AID485346 (Sanford-Burnham Center for Chemical Genomics, 2010).
The campaign covered roughly 330,000 compounds. About 10,000 (3%) were called active.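 Rule for the calls: active = inhibition of at least 50% at 8 µM in the primary screen; inactive = the rest.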 Only a selection was taken, and actives are over-represented in it overall.

These molecules were tested against Protein Mdm4 (Homo sapiens) + E3 ubiquitin-protein ligase Mdm2 (Homo sapiens) (UniProt O15151+Q00987) (assay: inhibitors of human Mdm2-MdmX association, primary screen, cell-based, luminescence, split luciferase, SaOS-2, uHTS (AID 485346)). Conditions: SaOS-2 split-luciferase Mdm2/MdmX complementation, at 8 µM, hits give high values.
Protein Mdm4 (Homo sapiens) + E3 ubiquitin-protein ligase Mdm2 (Homo sapiens), sequence (O15151 whole entry, looked up): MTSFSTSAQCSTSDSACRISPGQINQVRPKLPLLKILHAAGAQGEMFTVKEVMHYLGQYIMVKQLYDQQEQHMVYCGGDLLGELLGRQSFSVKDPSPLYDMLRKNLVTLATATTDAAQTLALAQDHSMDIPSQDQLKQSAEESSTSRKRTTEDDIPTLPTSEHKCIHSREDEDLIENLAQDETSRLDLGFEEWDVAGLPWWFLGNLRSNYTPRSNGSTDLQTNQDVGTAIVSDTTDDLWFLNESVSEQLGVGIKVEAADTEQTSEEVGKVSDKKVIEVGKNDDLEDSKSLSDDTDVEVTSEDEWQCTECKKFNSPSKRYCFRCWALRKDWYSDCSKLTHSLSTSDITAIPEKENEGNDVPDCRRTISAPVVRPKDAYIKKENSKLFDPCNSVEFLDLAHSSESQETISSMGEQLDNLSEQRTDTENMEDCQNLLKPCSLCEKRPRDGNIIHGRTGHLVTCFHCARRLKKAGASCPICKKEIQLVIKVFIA
Protein Mdm4 (Homo sapiens) + E3 ubiquitin-protein ligase Mdm2 (Homo sapiens), sequence (Q00987 whole entry, looked up): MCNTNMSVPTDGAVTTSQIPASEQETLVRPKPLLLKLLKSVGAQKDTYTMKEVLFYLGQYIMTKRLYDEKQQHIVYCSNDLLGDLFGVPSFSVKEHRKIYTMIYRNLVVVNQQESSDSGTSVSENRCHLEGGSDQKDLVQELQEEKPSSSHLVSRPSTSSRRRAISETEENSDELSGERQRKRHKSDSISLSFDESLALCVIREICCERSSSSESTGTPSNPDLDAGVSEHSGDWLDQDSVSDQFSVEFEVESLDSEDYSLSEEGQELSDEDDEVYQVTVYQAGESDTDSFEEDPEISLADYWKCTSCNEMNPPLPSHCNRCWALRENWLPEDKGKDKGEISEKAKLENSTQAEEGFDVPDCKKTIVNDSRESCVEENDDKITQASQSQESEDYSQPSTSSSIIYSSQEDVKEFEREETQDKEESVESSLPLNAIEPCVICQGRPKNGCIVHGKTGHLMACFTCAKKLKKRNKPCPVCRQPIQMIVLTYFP

Compound | inhibition
Cc1cc(C)n2nc(C(=O)Nc3cccc(S(=O)(=O)N4CCOCC4)c3)nc2n1 | 7.78% (inactive)
O=C(Nc1cccc(-c2cccc(Cl)c2)c1)C1CCN(C2CCC2)CC1 | 63% (active)
CCN(CC)CCC(c1cc(OC)c(OC)c(OC)c1)c1c(OC)cc(OC)c2c(-c3ccccc3)cc(=O)oc12 (stereo not given) | 62.7% (active)
Cc1cnc(C(=O)N2CCCC(N3CCN(c4ccccc4F)CC3)C2)cn1 (stereo not given) | 1.8% (inactive)
Cc1ccc(S(=O)(=O)N(C)c2ccc(OCC(=O)OCc3ccc(C#N)cc3)cc2)cc1 | 1.14% (inactive)
COc1ccc(N(CC(=O)NC2CCCCCCC2)S(=O)(=O)c2c(C)nn(C)c2C)cc1 | -2% (inactive)
Cc1ccc(NC(=S)NC(NC(=O)Cc2cccc3ccccc23)C(Cl)(Cl)Cl)cc1 (stereo not given) | 79.8% (active)
O=C1NC(Nc2nc3ccccc3s2)(C(F)(F)F)C(=O)N1C1CCCCC1 (stereo not given) | 66.2% (active)
Cc1ccc(OCC(=O)OC(C)CN(C)Cc2ccccc2)cc1 (stereo not given) | -13.3% (inactive)
O=S(=O)(NCc1cccnc1)c1ccc(Br)s1 | 1% (inactive)
Cc1ccc(-c2nnc(-c3ccc(NC(=O)c4cccs4)cc3)o2)cc1 | 93.9% (active)
COC(=O)C(C(=O)Nc1cccc(C)n1)C1CCCCCC1 (stereo not given) | 10.4% (inactive)
Cc1[nH]n(C(N)=S)c(=O)c1N=Nc1ccc(Cl)cc1Cl | -31.8% (inactive)
COc1ccc(/C=C/C(=O)Nc2ccc(C)cc2)cc1S(=O)(=O)N1CCOCC1 | 18.3% (inactive)
Cc1ccc(S(=O)(=O)Nc2ccc(F)c(S(=O)(=O)N3CCOCC3)c2)cc1 | 29.4% (inactive)
Cc1ccc2nc(-c3ccccn3)cc(C(=O)Nc3ccc4c(c3)OCO4)c2c1 | 28.8% (inactive)
CC(C)(C)OC(=O)C[C@H]1C/C=C\C[C@@H](CC(=O)N[C@H](CO)Cc2ccccc2)C(=O)NC[C@@H](c2ccccc2)OC1=O | 9.47% (inactive)
COc1ccc(S(=O)(=O)N2CCOCC2)cc1NC(=O)Cc1coc2cc(C)ccc12 | 3.68% (inactive)
CC(=NCc1ccco1)c1c(C(F)(F)F)[nH]n(-c2nc3ccccc3s2)c1=O | 0.099% (inactive)
Cc1cccc(C(=O)Nc2ccc(C(=O)N/N=C/c3cccc(C)n3)cc2)c1 | 8.86% (inactive)
Cc1cccc(NC(=S)NCc2ccc3[nH]c4c(c3c2)CCCC4)c1 | 63.6% (active)
Clc1ccc(Cn2ncc3c(NCc4cccnc4)ncnc32)cc1 | 20.9% (inactive)
CC1=C(C(N)=O)C(c2ccc3c(c2)OCO3)n2nc(-c3cccc(C)c3)nc2N1 (stereo not given) | 7.35% (inactive)
CCOC(=O)C1=C(C)N=C2c3ccccc3C(=O)C2C1c1ccc(Br)cc1 (stereo not given) | 24% (inactive)

Compound | inhibition
CC(=O)Nc1ccc(S(=O)(=O)NCC(=O)OCc2cc(=O)oc3ccc4ccccc4c23)cc1 | -8.78% (inactive)
O=C(NCc1ccccc1)C1=C[C@H](C2CC2)C[C@H](OCc2ccc(CO)cc2)O1 | -19% (inactive)
CCOC(=O)COn1c(=O)c(-c2ccc(OCC)cc2)[n+]([O-])c2ccccc21 | -23.1% (inactive)
CC(=O)c1c(C)[nH]c(C(=O)OCC(=O)NCCC(C)C)c1C | 17.9% (inactive)
OCCCNc1nc(-c2ccccc2)c2cc(Cl)ccc2n1 | 19.5% (inactive)
Cc1n[nH]c(=O)c2c(NC(=O)COC(=O)c3ncc(Cl)c(Cl)c3Cl)oc(C)c12 | 8.36% (inactive)
CC(C)C[C@H](NC(=O)Nc1cccc(C(F)(F)F)c1)C(=O)O | 29.7% (inactive)
CC1CN(C(=O)CCC(=O)NCCCN2CCC(Cc3ccccc3)CC2)c2cc(Cl)ccc2O1 (stereo not given) | 90.6% (active)
O=C(NCCc1ccccc1)C1CCN(S(=O)(=O)c2ccc(Br)s2)CC1 | 18.6% (inactive)
CCC(C)(C(=O)Nc1ccccc1C)N(C(=O)CNC(C)=O)c1ccc(C)cc1 (stereo not given) | -5.46% (inactive)
Cc1ccc(-c2nc(C)sc2CC(=O)OCC(=O)Nc2c(F)cccc2F)cc1 | 7.55% (inactive)
CC1=CC(=C(C#N)c2nc3ccccc3s2)C=C(C)N1c1ccc(F)cc1F | 12.5% (inactive)
CCOC(=O)c1ccc(NC(=O)c2cccnc2)cc1 | -5.28% (inactive)
CCC1(CC)NC(=O)N(CC(=O)OCC(=O)c2cc(C)c(C)cc2C)C1=O | 22.7% (inactive)
O=C(Nc1nonc1-c1ccc(Cl)cc1)c1ccco1 | 3.32% (inactive)
O=C1NCCn2nc3ccccc3c21 | 16.4% (inactive)
O=C(NN1C(=O)C2C(C1=O)C1C=CC2C12CC2)c1ccccc1Cl (stereo not given) | 4.22% (inactive)
CC(Oc1ccc2c(-c3ccccc3)cc(=O)oc2c1)C(=O)NC(Cc1c[nH]c2ccccc12)C(=O)O (stereo not given) | 15.6% (inactive)
COCc1nnc(NC(=O)c2ccc3c(c2)OCO3)s1 | -40.4% (inactive)
O=C1CCC[C@@H]2CC(N3CCCCC3)C[C@@H]3CCN1[C@H]23 (stereo not given in full) | -0.366% (inactive)
CSc1ccc(-c2c(C#N)c(N)nc3c2c(C)nn3-c2ccccc2)cc1 | 40.5% (inactive)
CCNC(=O)COc1cc(C)c(Br)c(C)c1 | 15.7% (inactive)
Cc1ccc2occ(/C=N/NC(=O)c3ccccc3C)c(=O)c2c1 | 68.7% (active)
N#Cc1cccc(CSc2ncnc(N)n2)c1 | 7.81% (inactive)

Compound | inhibition
CCC1(C)NC(=O)N(CC(=O)N2CCN(c3cccc(Cl)c3)CC2)C1=O (stereo not given) | 13.3% (inactive)
OCCCNC(c1ccccc1)c1ccc(O)cc1 (stereo not given) | 4.25% (inactive)
CC(C)NC(=O)CCCn1c(=S)[nH]c2cc3c(cc2c1=O)OCO3 | -5.62% (inactive)
COc1ccccc1NC(=O)CN(c1ccccc1OC)S(=O)(=O)c1ccccc1 | -19.5% (inactive)
CC(C)n1cnc2c(NCc3ccccc3)cc(OCC3CCN(C)CC3)cc21 | 22.6% (inactive)
CCCCC(=O)N1CC2(C)CN(C(=O)CCCC)CC(C)(C1)C2=O | -4.56% (inactive)
O=C(OCc1cc(=O)n2ccsc2n1)C1(c2ccc(Cl)cc2)CC1 | -13.2% (inactive)
Cc1n[nH]c(=O)nc1N/N=C/c1cccs1 | -4.56% (inactive)
COc1ccc(-c2ccc(Nc3ccc(S(=O)(=O)N4CCCC4)cc3)nn2)cc1OC | 57.4% (active)
Cc1cccc(NC(=S)NCCN(C2CCCCC2)C2CCCC2)c1 | 44.3% (inactive)
CC(O)CN(Cc1ccc(Cl)cc1)CC(C)O (stereo not given) | 14.3% (inactive)
O=c1c2ccccc2[nH]c(=S)n1CCN1CCC(=C(c2ccc(F)cc2)c2ccc(F)cc2)CC1 | -6.96% (inactive)
Cc1ccc2[nH]c(=O)c(CN(CC3COCCO3)C(=O)Nc3ccccc3C)cc2c1 (stereo not given) | 6.03% (inactive)
COc1ccc(/C=C2/SC(=O)N(CCCCCC(=O)Nc3ccccc3C(=O)O)C2=S)cc1 | -4.65% (inactive)
CN(C)c1ccc(-n2cccc2/C=N/n2cnnc2)cc1 | 18.3% (inactive)
Cc1ccc2c(c1)N(CC(=O)N(Cc1ccccn1)Cc1ccco1)C(=O)C(C(C)C)O2 (stereo not given) | 2.25% (inactive)
O=C(N/N=C/c1cccc(O)c1)c1cc2c(ccc3ccccc32)o1 | -1.11% (inactive)
COc1ccccc1CCNC(=O)C1CCN(C(=O)/C=C/c2ccccc2)CC1 | -2.9% (inactive)
COc1cccc2[nH]c(C(=O)NCCc3ccccc3)cc12 | -35.8% (inactive)
O=C(Nc1ccc2c(c1)OCCO2)c1cnccn1 | -7.26% (inactive)
Cc1c(-c2ccccc2)cn2c1-c1ccc(C)n1CC2 | -3.59% (inactive)
COc1ccccc1C1C2=C(COC2=O)Nc2cc3c(cc21)OCO3 (stereo not given) | 64.9% (active)
CCN1C(=O)N[C@@H](CCc2ccccc2)C(C(=O)OC)=C1C | 10.9% (inactive)
C=C1CCC(N(O)c2cc(C)on2)C(=C)CCC2C1CC2(C)C (stereo not given) | -8.29% (inactive)

Compound | inhibition
COC(=O)C[n+]1cccc2ccccc21 | 6.08% (inactive)
COc1cccc(/C=N/Nc2cc(C)nc(-c3ccccc3O)n2)c1O | 93.4% (active)
O=C(Nc1ccncc1)Nc1ccc(F)cc1 | 14% (inactive)
CCOc1ccccc1C1CC(c2cccc(NS(C)(=O)=O)c2)=NN1C(=O)c1ccccc1 (stereo not given) | 8.21% (inactive)
O=C(CCCCCn1c(=S)[nH]c2cc3c(cc2c1=O)OCO3)N1CCN(c2ccc(F)cc2)CC1 | 53.5% (active)
Cc1cc(C(=O)COC(=O)CNC(=O)c2ccc(F)cc2)c(C)n1Cc1ccco1 | 56.9% (active)
C/C(=N\NC(=S)NCc1ccccc1)c1ccc(Cl)cc1 | 12.3% (inactive)
Cn1c(=O)n(C)c2cc(C(=O)Nc3ccc4c(c3)OCO4)ccc21 | 60.2% (active)
Cn1cc(S(=O)(=O)NC(c2ccccc2)c2ccccc2)c(=O)n(C)c1=O | 7.36% (inactive)
O=C(COc1ccccc1[N+](=O)[O-])N/N=C/c1ccc[nH]1 | 3.97% (inactive)
CCCCn1c(=S)[nH]c2cc(S(=O)(=O)N3CCCCC3)ccc21 | -7.07% (inactive)
COc1ccc(OC)c(C2C3=C(N=c4s/c(=C\c5cccc(O)c5)c(=O)n42)c2ccccc2CC3)c1 (stereo not given) | 79.2% (active)
COc1ccc(CNC(=O)COC(=O)CCS(=O)(=O)c2ccc(C)cc2)cc1OC | 21.8% (inactive)
O=C(CN1C(=O)c2ccccc2S1(=O)=O)N1CCc2ccccc21 | 68% (active)
CCc1nn(-c2cc(Oc3cccc4ccccc34)nc(-c3ccccc3)n2)c(N)c1C#N | 86.8% (active)
CCOC(=O)C1CCN(C(=O)c2ccccc2N(C)S(=O)(=O)c2ccccc2)CC1 | -12.4% (inactive)
CCCC1C(=O)N2C(N(C)C)=Nc3ccc(C)cc3N2C1=O (stereo not given) | 15.1% (inactive)
Cc1c(NS(=O)(=O)c2cc(C(=O)NCCc3ccc(F)cc3)cc(Cl)c2Cl)c(=O)n(-c2ccccc2)n1C | 1.11% (inactive)
COc1ccccc1C(=O)NC(=S)NC12CC3CC(CC(C3)C1)C2 | 63.6% (active)
COc1cccc2sc(N(CCCN(C)C)C(=O)CCS(=O)(=O)c3ccccc3)nc12 | 73.6% (active)
CCCCC(=O)Nc1ccc(C(=O)Nc2cc(C(F)(F)F)ccc2Cl)cc1 | 21.2% (inactive)
CCOc1ccc(C(=O)CCC(=O)Nc2ccncc2)cc1 | 13.9% (inactive)
CCCCN(CCCC)CCC(O)c1cc2c(Cl)cc(Cl)cc2c2cc(C(F)(F)F)ccc12 (stereo not given) | 60.8% (active)
